Drawing on PubChem BioAssay AID818 (SRMLSC, 2007), this text covers viability for 5 molecules.

Out of some 140,000 compounds screened, about 2,100 (1.5%) were called active.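 How the source made its calls: active means viability at or under a set limit, the compound median less 4 SD (cut at about 6% in these data); inactive means the rest.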 Many of the other results were omitted from the sample, so actives are more common in it than they were.

This assay is described as follows: primary screen for growth suppressors in beta-catenin knockout HCT116 cells (colon tumor, human) (AID 818).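 Further: 0% = Hyamine 1622 control at 20 µM and 100% = untreated cell control.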 Conditions: CellTiter-Glo, 60 h, at 10 µM, stronger effect = lower value. Background: ATP-based viability assays read luminescence as a measure of living cells.
For the molecule `CN(C)c1ccc(/C=C2\CC3C4CC=C5CC(O)CCC5(C)C4CCC3(C)C2=O)cc1` (stereo not given), the viability is 2.09% (active).

In the case of `C[N+]1(C)CCOC(O)(c2ccc(-c3ccc(C4(O)C[N+](C)(C)CCO4)cc3)cc2)C1` (stereo not given), the viability is 79.5% (inactive). `Cc1nn(Cc2ccccc2Cl)c(Cl)c1C(=O)OC(C(=O)NC(N)=O)C(C)C` (stereo not given): the viability is 83% (inactive).

`Cc1ccc2c(c1)=C/C(=C\c1c(O)[nH]c(=O)[nH]c1=O)C(=O)N=2`: the viability was 82.4% (inactive). On to `Cc1cccc(OP(=O)(Oc2cccc(C)c2)OC(c2ccccc2)C(F)(F)F)c1` (stereo not given), for which the viability was 66.6% (inactive).

A word on the viability: it is the share of living cells, or the viability signal relative to a control.
